# Assay outcomes from PubChem.
# Rows were chosen to be rich in hits. Some 6.2% of all compounds tested hit in one or more screens of this group.
# S2 tox – reduces viability in counter-screen for ATXN expression inhibitors; S2 cells (HEK-293 line with an ATXN2-luciferase reporter) viability, CellTiter-Fluor protease fluorescence, 24 h; Potency, µM (highest dose often 56.7 µM), usual class: cytotoxic; actives 0.49% (n = 400,000); AID 651635; further: nearly all actives have a fitted effect of over 40% in size
# KB-3-1 tox – kills parental KB-3-1 adenocarcinoma cells | KB-3-1 viability, CellTiter-Glo ATP luminescence, 72 h | Potency, µM (titrated, usually from 46.1 µM), actives largely listed as cytotoxic | actives 1.4% (n = 400,000); further: on the % scale 0 is the no-effect control and ±100 the full control effect; nearly all actives have a fitted effect of over 60% in size
#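 Cytotoxicity measured as CellTiter-Glo luminescence after 72 h at 37 C. Compound titrations were pinned onto drug-naive KB-3-1 parental adenocarcinoma cells grown in DMEM with 10% FBS, and normalized data fitted to concentration-response curves.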
# HT1080-NT tox – kills 2HG-producing HT-1080-NT fibrosarcoma cells; HT-1080-NT fibrosarcoma viability, CellTiter-Glo ATP luminescence, 48 h; Potency, µM (titrated, usually from 46.1 µM), without a hit: at the highest dose activity, negative = less viability, most hits filed as cytotoxic; actives 1.6% (n = 360,000); AID 686970;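 further: NT is the 2HG producing partner of a matched IDH1 knockdown line; 0% = DMSO-treated cells and -100% = media-only wells without cells; nearly all actives have a fitted effect of over 55% in size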
#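 Toxicity toward the 2HG-producing NT line was scored as %Activity, normalised to DMSO and no-cell wells, from CellTiter-Glo luminescence after 48 hours' treatment.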
# KB-V1 MDR tox – KB-V1 MDR subline cytotoxicity | KB-V1 MDR cells viability, CellTiter-Glo, 72 h | AID 1347076 | Potency, µM (series often up to 46.1 µM), usual class: cytotoxic | actives 3.4% (n = 400,000); further: on the % scale 0 is the no-effect control and ±100 the full control effect; nearly all actives have a fitted effect of over 60% in size
#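 Potencies derive from concentration-effect curves fitted to normalized luminescence (CellTiter-Glo) of KB-V1 cells treated for 72 h at 37 degrees C in phenol-red-free DMEM containing 10% FBS.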
# HT1080 IDH1KD tx – HT-1080 IDH1 knockdown cell toxicity (counter line). HT-1080 IDH1 knockdown viability, ATP luminescence, 48 h. Potency, µM (highest dose often 46.1 µM), for the others: at the highest dose activity, negative = toxicity, most hits filed as cytotoxic. AID 686971. actives 2% (n = 360,000);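 further: 0% = DMSO wells and -100% = cell-free medium wells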
#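 HT-1080-IDH1KD cells (IDH1 knocked down), 750/well in RPMI with 5% FBS, treated with compound 48 h at 37 degrees C. Viability by CellTiter-Glo luminescence, normalised to DMSO and no-cell wells; concentration-response curves classed.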
# ATXN2 expr inh – ATXN2 expression inhibition | AID 1745845 | actives 0.72% (n = 360,000) | Potency, µM (doses to about 57 µM), inactives show at the highest dose activity change, negative = inhibition, hits mostly inhibitors | HEK-293 ATXN2-luciferase reporter, luminescence, 24 h; further: on the % scale 0 is the no-effect control and ±100 the full control effect; nearly all actives have a fitted effect of over 55% in size
#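 qHTS (up to 57 uM final) was run with 24 h compound exposure of reporter cells at 37 °C. Each well was multiplexed: SteadyGlo luminescence measured ATXN2-luciferase expression after a fluorogenic Gly-Phe-AFC viability readout (25 uM final).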
# Starred values were filed as active, the others as inactive; i = inactive; ? = inconclusive; / = no result given; [ ] = another dose, or the depositor's remark. The call rests on the fitted dose curve; in most records, active means well fitted curve in the direction sought with a large enough effect; inconclusive means small, poorly fitted or top-dose-only effect, or another doubt; inactive means no such curve, though single readings can be large; an effect the other way counts as inactive or inconclusive. Potency means the concentration at half of the fitted maximal effect.
SMILES,S2 tox,KB-3-1 tox,HT1080-NT tox,KB-V1 MDR tox,HT1080 IDH1KD tx,ATXN2 expr inh
CN(C)CC/C=C1/c2ccccc2CSc2ccccc21,i,/,/,/,/,/
CCc1ccc(NC(=O)c2cc(=O)c3ccc(C)c(C)c3o2)cc1,i,i,/,5.8µM*,/,-16%
CC1(C)CC2C1CCC1(O)CC2(C)CCC1N(O)c1ccc(C(=O)NCCO)cn1 (centres undefined),?,?,-18%,i,-8%,28µM*
CC(N)c1csc(Nc2cc(Oc3ccccc3)ncn2)n1 (centres undefined),i,i,?,i,-22%,2%
CCOc1cc(CNc2ccc(S(N)(=O)=O)cc2)cc(Cl)c1OC,i,i,-1%,i,-14%,-6%
COc1ccc(C2Nc3ccccc3C(=O)N2c2cccc3ccccc23)cc1COc1c(C)cccc1C (centres undefined),/,13µM*,/,i,/,/
CCCn1c(=O)c2ccccc2n2c(SCC(=O)N3CCc4ccccc4C3)nnc12,i,i,1%,2.9µM*,-3%,3%
Fc1ccc(-c2nnc(NC3=NCCCCC3)o2)cc1,i,?,?,i,?,4µM*
COc1ccccc1NC(=O)Cn1cnc2sc(C)c(S(=O)(=O)N3CCCCC3)c2c1=O,i,i,16%,9.2µM*,13%,3%
COc1ccc(NC(=O)CSc2nc3nc(C)cc(C)n3n2)cc1OC,?,i,/,i,/,0%
COc1cc(=O)n2c(c1C(=O)NC(C)c1ccco1)CCN(Cc1ccccc1Cl)CC2 (centres undefined),i,/,/,/,/,/
COc1cccc(/C=N/Nc2cc(N3CCOCC3)ncn2)c1O,i,10µM*,?,i,5.8µM*,?
CCc1ccc(S(=O)(=O)c2nnn3c2nc(NCc2ccccc2)c2cc(Cl)ccc23)cc1,i,i,/,i,/,4%
CCCOc1c(OC)cccc1C1CC(=O)Nc2cc3c(cc21)OCO3 (centres undefined),i,10µM*,?,16µM*,-9%[9.24 µM],-28%
Cc1ccc(/C=N/Nc2cn[nH]c(=O)n2)o1,i,i,7%,i,2%,24%
COc1cc(C2Nc3ccccc3NC3=C2C(=O)CC(C)(C)C3)cc(OC)c1OC (centres undefined),i,i,-1%,i,-7%,-11%
CS(=O)(=O)c1cccc(-c2nnc(NC(=O)c3ccc(S(=O)(=O)N4CCCC4)cc3)o2)c1,i,i,5%,i,1%,4%
CCOc1ccc(C(O)(CCC(C)C)C(CN2CCOCC2)c2ccccc2)cc1 (centres undefined),i,i,?,?,18µM*,-28%
Cc1cc(Br)ccc1NC(=O)COc1cc(=O)n(C)c2ccccc12,i,i,/,i,/,-1%
CC1Oc2ccccc2N(CC(=O)NCCCN2CCOCC2)C1=O (centres undefined),i,i,10%,i,8%,-2%
C=CCC[C@H](Cc1ccc(F)cc1)C(=O)OC[C@@H](Cc1c[nH]c2ccccc12)NC(=O)[C@H](CC=C)CC(=O)N(CCO)Cc1ccccc1,20µM*,?,?,?,?,?
Cc1cc(C)cc(NS(=O)(=O)c2ccc3[nH]cc(C(=O)NCc4ccco4)c(=O)c3c2)c1,?,7.3µM*,2.6µM*,i,5.2µM*,?
COc1cc(/C=N/NC(=O)CCn2cnc(-c3ccccc3)c2-c2ccccc2)ccc1O,i,i,16µM*,i,?,-25%
O=C(Nc1ccc2c(c1)OCCO2)c1cccc(S(=O)(=O)N2CCCCC2)c1,i,i,-3%,16µM*,-11%,-5%
CCCNC(=O)C1CCN(S(=O)(=O)c2ccc(Br)cc2)CC1,i,i,-9%,16µM*,-28%,-11%
